# The list is not random: actives were taken first. Their share in the collection is about 19%.
# Giardia killer: kills Giardia lamblia | Giardia lamblia trophozoite viability | activity change, % at 7.66 µM, hits read low | 340,000 compounds, 0.15% hits | AID 540267; in the data active = activity change below about -80%; inconclusive = between about -30% and that limit;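 note: parasites exposed to compound for two days anaerobically before the ATP read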
#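 Giardia lamblia trophozoites (100 cells/well) were incubated with compounds for 48 h at 37 deg C under anaerobic conditions. Viability was read as ATP content by one-step luminescence after 15-30 min at room temperature.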
# IL-1B inflam inh: blocks inflammasome-driven IL-1 beta release. AID 743279. activity change, % at 57.5 µM. 360,000 compounds, 4.7% hits. THP-1 LPS/ATP IL-1B secretion, AlphaLISA, 16 h; hits give low values; in the data active = activity change below about -50%; inconclusive = mostly about -30% to -49%
#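 THP-1 cells pretreated 1 hr with compounds (up to 57.5 uM final), then stimulated with LPS (250 ng/mL final) plus ATP (1.25 mM final); secreted IL-1B measured by AlphaLISA after 16 hr, decreased signal indicating inhibition.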
# TDP1 inh: blocks human tyrosyl-DNA phosphodiesterase 1; AID 485290; Potency, µM (top dose mostly 130 µM), inactives show at the highest dose activity change, negative = inhibition, hits mostly inhibitors; 350,000 compounds, 0.28% hits; recombinant TDP1, AlphaScreen DNA substrate cleavage; note: potency is the fitted concentration of half-maximal effect; nearly all actives have a fitted effect of over 40% in size
# Target sequence (Q9NUW8 whole entry, looked up): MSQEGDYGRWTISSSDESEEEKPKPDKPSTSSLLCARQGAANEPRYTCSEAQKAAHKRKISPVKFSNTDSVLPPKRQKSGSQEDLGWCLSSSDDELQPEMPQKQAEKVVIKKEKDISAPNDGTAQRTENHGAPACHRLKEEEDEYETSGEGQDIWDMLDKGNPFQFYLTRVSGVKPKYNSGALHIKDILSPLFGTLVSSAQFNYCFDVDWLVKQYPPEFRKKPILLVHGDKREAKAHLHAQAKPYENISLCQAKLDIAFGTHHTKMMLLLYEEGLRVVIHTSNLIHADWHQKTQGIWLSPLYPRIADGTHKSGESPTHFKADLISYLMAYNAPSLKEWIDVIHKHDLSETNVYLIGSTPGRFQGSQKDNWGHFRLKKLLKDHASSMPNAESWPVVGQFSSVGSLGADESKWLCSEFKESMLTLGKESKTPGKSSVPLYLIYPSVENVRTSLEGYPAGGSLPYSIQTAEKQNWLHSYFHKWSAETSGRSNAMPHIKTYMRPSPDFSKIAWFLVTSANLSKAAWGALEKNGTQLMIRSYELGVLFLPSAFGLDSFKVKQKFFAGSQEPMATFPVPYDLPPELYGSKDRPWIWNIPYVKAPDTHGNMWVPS
#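 Signal: AlphaScreen proximity between streptavidin donor and anti-FITC acceptor beads on intact substrate. Reaction: Tdp1 1 nM, substrate 15 nM final, 5 min RT after 15 min compound preincubation.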
# ELG1 repair inh: ELG1-dependent DNA repair inhibition. Potency, µM (titrated, usually from 46.1 µM), for the others: at the top dose activity change, negative = inhibition, actives largely listed as inhibitors. HEK293T ELG1-luciferase reporter, luminescence, 16 h; DNA damage induced by 5-fluorouridine. 330,000 compounds, 2.3% hits. AID 504467; note: potency is the fitted concentration of half-maximal effect; nearly all actives have a fitted effect of over 55% in size
#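 HEK293T cells expressing luciferase-tagged ELG1 (2,000/well) received 5-Fluorouridine plus compound or DMSO for 16 hr at 37 °C. Luciferase was read by ONE-Glo luminescence after 30 min at room temperature.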
# TDP1 cell noCPT: qHTS for Inhibitors of human tyrosyl-DNA phosphodiesterase 1 (TDP1): qHTS in cells in absence of CPT | 420,000 compounds, 15% hits | Potency, µM (series often up to 46.2 µM), without a hit: at the top dose activity change, negative = growth inhibition, actives largely listed as inhibitors | DT40 Tdp1-/- hTDP1 cells, no CPT, ATP luminescence, 48 h | AID 686978, 2013; note: potency is the fitted concentration of half-maximal effect; nearly all actives have a fitted effect of over 55% in size
#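 No-CPT arm: Tdp1-/-;hTDP1 DT40 cells (400/well) plus compounds, incubated ≥48 hr at 37 °C. Readout CellTiter-Glo luminescence.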
# TDP1 cell CPT: DT40-hTDP1 cell growth loss with CPT | chicken DT40 Tdp1-/-;hTDP1 cells + 20 nM CPT, ATP luminescence, 48 h | Potency, µM (doses to about 46.2 µM), without a hit: top-dose activity change, negative = growth inhibition, actives largely listed as inhibitors | 420,000 compounds, 12% hits | AID 686979; note: potency is the fitted concentration of half-maximal effect; nearly all actives have a fitted effect of over 55% in size
#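 Chicken DT40 Tdp1-/- cells complemented with human TDP1, 400 cells/well, exposed to compounds plus 20 nM camptothecin for at least 48 h at 37 C; viability read as ATP content by CellTiter-Glo luminescence.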
# * hit, by the source's call; ? = inconclusive; . = no result given; ! = not active in a repeat; [ ] = dose if it differs, or a comment. Unless noted, calls come from the whole dose curve; as a rule, active = well fitted curve in the direction sought with a large enough effect; inconclusive = small, poorly fitted or top-dose-only effect, or another doubt; inactive = no such curve, though single readings can be large; an effect the other way counts as inactive or inconclusive. % is set by controls: 0 for no effect and ±100 for the full control effect.
SMILES,Giardia killer,IL-1B inflam inh,TDP1 inh,ELG1 repair inh,TDP1 cell noCPT,TDP1 cell CPT
CN1CCN(c2ncc3nc(-c4cc(F)cc(F)c4)c(=O)n(Cc4cccs4)c3n2)CC1,.,.,.,.,-11%,3%
CCN(C1CCCCC1)S(=O)(=O)c1ccc(S(=O)(=O)NCc2ccncc2)cc1,-16,?,0%,?,9.2µM*,7.3µM*
COc1ccc(C(NC(=O)c2cccnc2)c2cc(Cl)c3cccnc3c2O)cc1OC (stereo not given),-1,94,8%,?,18µM*,18µM*
CC(=O)c1cc2c(cc1N/C(=N/S(=O)(=O)c1ccc(C)cc1)c1ccccc1)OCO2,5,-15,4%,?,?,23µM*!
CCc1ccc2c(c1)NC(c1cccnc1)=NC(c1ccc(C(C)(C)C)cc1)=N2,.,.,9%,.,?,18µM*
CCNNC(=O)C(O)(c1cccc(C)c1)c1cccc(C)c1,4,-3,0%,1%,-23%,-19%
CN(C)c1ccc(CC(=O)N2CCCC(c3cc(C(=O)Nc4ccc(F)c(Cl)c4)no3)C2)cc1 (stereo not given),.,-1,.,.,23µM*,16µM*
CC(C)(C)OC(=O)N1CCC[C@H]1c1nnc(SCC(=O)Nc2ccc(Br)cc2)o1,0,-10,3%,2%,-29%,-12%
COc1cccc(C(C(=O)NC2CCCC2)N(C(=O)c2ccco2)c2ccccc2)c1OC (stereo not given),-4,?,-7%,-9%,?,?
O=C(Cn1cnc([N+](=O)[O-])n1)N/N=C/c1cc(Cl)ccc1O,12,169,9%,?,7.3µM*,4.6µM*
Cc1cccc(N(C(=O)c2nsc(Cl)c2Cl)C(C(=O)NC2CCCC2)c2ccc(O)cc2)c1C (stereo not given),-2,-73*,-1%,?,?,?
CN(C)S(=O)(=O)c1ccc(Cl)c(C(=O)Nc2cccc([N+](=O)[O-])c2)c1,-7,-25,-5%,8.2µM*,21µM*,18µM*
COCc1c(C(=O)NCC(c2ccco2)N2CCCC2)oc2ccccc12 (stereo not given),.,29,.,.,?,-25%
COc1ccc(OC)c(C(=O)NC(CC(N)=O)c2ccc(N3CCN(c4ccc(F)cc4)CC3)c([N+](=O)[O-])c2)c1 (stereo not given),2,-3,.,-6%,-25%,?
COc1ccccc1NC(=O)CSCc1cc(=O)c2c(C)cc(C)cc2[nH]1,.,.,5%,.,?,16%
C[C@H](CC[C@@H]1OC1(C)C)C1CC[C@H]2[C@@H]3CC=C4C[C@@H](O)CC[C@]4(C)[C@H]3CC[C@]12C (stereo not given in full),.,.,1%,.,-19%,?
Cc1cccc(NC(=O)C2Cc3ccccc3O/C2=N\O)c1 (stereo not given),16,-1,.,?,0%,-1%
C=CCOc1c2ccc(C(=O)NCc3ccccc3OC)cc2nn1C,3,-4,1%,2%,-11%,1%
Cc1ccc2c(c1)-c1nc(-c3ccc4c(c3)NC(=O)CO4)cc(-c3ccc(Cl)cc3)c1CO2,.,.,2%,.,1.3µM*,1.5µM*
CCCC(C)C(=O)Nc1nc(C)c(-c2csc(Nc3ccc(Cl)cc3)n2)s1 (stereo not given),9,-3,10%,?,26µM*,?
O=C(C1CC1)N1CCN(c2ccc(F)cc2)CC1,-2,-5,.,?,1%,6%
CCN(CC)c1ccc(N=C2C=CC(=O)C=C2NC(C)=O)cc1,-6,-72*,.,.,2.9µM*,5.2µM*
COCCN(CCOC)Cc1cc(=O)oc2ccc3ccccc3c12,.,-27,.,.,18µM*,?
COc1ccc(Oc2ncc3nc(C)c(=O)n(Cc4ccc(F)cc4)c3n2)cc1,.,.,.,.,21µM*,?
O=C(NNC(=O)c1ccc(NC(=O)c2ccccc2)cc1)c1ccccc1,5,9,3%,?,?,-23%
SMILES,Giardia killer,IL-1B inflam inh,TDP1 inh,ELG1 repair inh,TDP1 cell noCPT,TDP1 cell CPT
O=C(CCCNS(=O)(=O)c1cccs1)N1CCN(c2ccc(F)cc2)CC1,3,38,-1%,-15%,?,-21%
C/C(=N\Nc1cc(C)nc(-c2ccccc2O)n1)c1ccccc1,-19,-68*,-5%,?,?,?
COc1cc2nc(Cl)nc(NC(C)C)c2cc1OC,.,.,.,.,16µM*,14µM*
CCCNC(=O)CSc1nc(COc2ccccc2)nc2ccccc12,3,-67*,4%,6%,?,-1%
CC(=O)Oc1ccc(N(C(C)=O)S(=O)(=O)c2ccc(C)cc2)c2ccccc12,-25,35,.,.,5.2µM*,5.2µM*
C=CC1CN2CCC1CC2[C@@H](O)c1ccnc2ccc(OC)cc12 (stereo not given in full),-5,.,.,.,.,.
O=C(c1ccc(F)cc1)N1CCC(C(=O)N2CCN(Cc3ccc4c(c3)OCO4)CC2)CC1,4,-5,.,-25%,-2%,2%
COc1ccc(CCNC(=O)c2cc(S(=O)(=O)N3CCC4(CC3)OCCO4)ccc2F)cc1OC,2,-7,3%,9.2µM*,23µM*,?
O=C(c1ccc(Oc2ccc([N+](=O)[O-])cc2)cc1)N1CCCCCC1,25,-78*,7%,?,?,?
Cc1cc(NC(=O)C2CCCN(S(=O)(=O)c3ccc(Br)s3)C2)ccc1Br (stereo not given),.,.,2%,.,13µM*,?
C[C@H]1O[C@@H](n2cnc3c(N)ncnc32)C[C@@H]1OP(=O)(O)OP(=O)(O)OP(=O)(O)O,.,.,9%,.,.,.
COc1ccc(NC(=O)CC2C(=O)N(c3ccc(F)cc3)C(=O)N2Cc2ccco2)cc1 (stereo not given),.,.,3%,.,2%,?
Cc1cc(-c2ccc(N=Nc3ccc4c(S(=O)(=O)O)cc(S(=O)(=O)O)c(N)c4c3O)c(C)c2)ccc1N=Nc1ccc2c(S(=O)(=O)O)cc(S(=O)(=O)O)c(N)c2c1O,.,.,24%[56.1 µM],.,12µM*,7.5µM*
Nc1nc(/C=C/c2cccnc2)nc(-c2ccccc2O)n1,2,-60*,2%,3%,9.2µM*,2.9µM*
CCCCn1nnnc1C(c1ccccc1)N1CCN(c2ccccn2)CC1 (stereo not given),.,?,.,.,16µM*,-46%
Cc1ccccc1/C=N/NC(=O)Cn1cnc([N+](=O)[O-])n1,5,20,-1%,18%,3%,-10%
COc1cc2c(cc1OC)CN(C(=O)C1CCCN1S(=O)(=O)c1ccc(C)cc1)CC2 (stereo not given),25,-17,.,?,?,-25%
CC(C)(C)NC(=O)C[n+]1ccc(C(N)=O)cc1,2,-12,5%,12%,25%,-7%
Cc1ccccc1NC(=O)Cn1c(=O)oc2ccccc21,10,13,2%,2%,2.1µM*,3.7µM*

# Screening results as filed in PubChem.
